A selection: hits, their analogues and other compounds. The true share with any hit is near 1.5%.
HDAC3 inhib = inhibitors of human histone deacetylase 3 | 320,000 tested, 0.15% active | inhibition, % at 8.3 µM | AID 2718 | O15379 | recombinant HDAC3, fluorogenic peptide/trypsin coupled, fluorescence; in the data active = inhibition above about 26%, passing the limit was not always enough; inconclusive = no clear call, values can overlap the other calls
PolyA inhibitor = blocks polyadenylation in yeast reporter cells | S. cerevisiae SKY197-pL101 polyadenylation reporter, beta-gal luminescence; efflux-impaired pdr1/pdr3 knockout yeast; score 100 = 6 SD above DMSO | AID 1875 | activity score, % at 12 µM | 300,000 tested, 0.02% active;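 active = lowest replicate activity score at least 50, where 100 means six control SD above control mean; inconclusive = lowest score under 50 but half or more replicates reach 50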;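 note: yeast exposed to compound for 9 h at 30 °C; higher score means more reporter readthrough which indicates perturbed polyadenylation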
GASC-1 inh = blocks human GASC-1 demethylase activity. inhibition, % at 2.35 µM. 330,000 tested, 0.069% active. GST-JMJD2C(1-420) H3K9me3 demethylation, DELFIA europium;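 active = more than half of a compound's replicate wells show inhibition beyond 50%, single wells judged on their own value; inconclusive = some, but no more than half, of replicates pass 50% inhibition; inactive = no replicate passes 50% inhibition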;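 note: signal counts dimethyl H3K9 product captured on neutravidin plate; 0% = median of DMSO wells and 100% = 0.3 times that DMSO median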
Target sequence (Q9H3R0 1-420 limits assumed): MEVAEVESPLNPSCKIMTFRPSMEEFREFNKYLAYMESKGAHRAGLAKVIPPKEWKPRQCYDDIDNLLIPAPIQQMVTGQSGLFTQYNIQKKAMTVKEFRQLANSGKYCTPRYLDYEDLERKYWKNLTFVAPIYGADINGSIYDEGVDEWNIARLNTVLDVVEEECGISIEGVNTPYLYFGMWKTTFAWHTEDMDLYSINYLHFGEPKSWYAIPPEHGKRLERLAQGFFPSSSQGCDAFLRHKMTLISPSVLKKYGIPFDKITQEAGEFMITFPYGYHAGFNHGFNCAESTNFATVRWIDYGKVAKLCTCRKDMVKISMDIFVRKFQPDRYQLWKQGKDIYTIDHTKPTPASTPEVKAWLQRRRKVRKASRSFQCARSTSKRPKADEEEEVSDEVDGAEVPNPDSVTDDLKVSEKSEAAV
NALP3 yeast inh = inhibitors of NALP3 inflammasome in yeast | 330,000 tested, 0.39% active | inhibition, % at 10 µM | Yeast reconstituted NLRP3/ASC/caspase-1, beta-gal luminescence, 24 h | AID 2825;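 active = inhibition of 50% or more; inactive = inhibition below 50%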;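 note: plate controls were induced DMSO wells for no effect and uninduced yeast grown without galactose for full effect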
NALP1 inh = NALP1 inhibition | S. cerevisiae NALP1/ASC/caspase-1 growth, X-gal OD620, 72 h | inhibition, % at 10 µM | 280,000 tested, 0.61% active | AID 2071; in the data active = inhibition mostly above about 24%, no sharp cut-off; inactive = mostly below about 32%
Efflux pump inh = antifungal efflux pump inhibition, Nile Red retention; inhibition, % at 10 µM; 330,000 tested, 0.44% active; S. cerevisiae Candida pump triplex;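 active = plate passing quality check with inhibition over a set limit, or well fluorescence over plate mean plus 4 SD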;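 note: Nile Red retained in pooled yeast measured as flow cytometry median fluorescence; 0% = buffer negative control and 100% = Enniatin B positive control; higher means more Nile Red kept so more efflux inhibition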
NALP3 yeast conf = confirmation of NALP3 inhibitors in yeast; 1,300 tested, 81% active; inhibition, % at 10 µM; shares compounds with NALP3 yeast inh; yeast expressing human NALP3, luminescence; in the data active = inhibition above about 48%
Casp1-ASC yeast = active in yeast caspase-1-ASC counter-screen for NALP3 inhibitors; inhibition, % at 10 µM; shares compounds with NALP3 yeast inh; 1,000 tested, 66% active; yeast expressing Caspase-1-ASC, luminescence counter screen
NALP3 retest = retest-confirmed inhibitor of NALP3 in yeast; shares compounds with NALP3 yeast inh; yeast expressing human NALP3, luminescence read-out; inhibition, % at 10 µM; 1,000 tested, 53% active; AID 488794
Starred values were filed as active, the others as inactive; u = inconclusive; x = not tested or not shown. Cut-off read from the data, not from the text of the source, unless noted: active = inhibition above about 50%; inactive = the rest.

SMILES	HDAC3 inhib	PolyA inhibitor	GASC-1 inh	NALP3 yeast inh	NALP1 inh	Efflux pump inh	NALP3 yeast conf	Casp1-ASC yeast	NALP3 retest
CCOC(=O)c1c(NC(=O)CSc2nnc(C)o2)sc(C)c1C	20.5	0.1	-3.6	51.9*	x	-0.1	54.2*	47.6	34.4
CCc1cc(C(=O)Nc2ccc(S(=O)(=O)NC3=NCCCCC3)cc2)sc1C	4.7	-6.5	-1.7	7.9	x	-0.1	x	x	x
O=c1c(O)c(-c2cccs2)oc2ccccc12	-1.0	21.9	21.0	67.4*	50.3	0.1	86.5*	78.5*	73.3*
O=C(C(O)c1ccccc1)N1N=C(c2ccccc2)CC1(O)C(F)(F)F (centres undefined)	0.1	-2.3	2.0	6.7	-17.3	0.0	x	x	x
NC(=S)N/N=C/c1ccccc1OCc1cccc(Cl)c1	3.2	-23.4	-13.3	56.0*	-4.0	0.1	67.2*	57.6*	39.6
COC(=O)CSc1nc2cc3c(cc2cc1C)OCCO3	0.7	-84.4	-2.0	69.1*	-0.3	0.1	72.6*	80.0*	71.4*
Cc1cc(=O)oc2cc(NC(=O)Cc3ccccc3[N+](=O)[O-])ccc12	-23.5	9.9	10.0	10.1	15.9	-0.1	x	x	x
C/C(=N\NC(=S)Nc1cccc(C)c1)c1ccco1	6.6	0.5	-0.9	52.7*	6.5	-0.3	27.2	x	x
O=C(CCCc1ccccc1)Nc1ccnn1C1CCN(Cc2ccccn2)CC1	0.4	-17.2	2.3	12.9	4.9	0.4	x	x	x
Cc1cc(C)nc(SCC(CSc2nc(C)cc(C)n2)C(=O)O)n1	-0.1	3.0	-1.4	-24.2	10.9	0.5	x	x	x
COc1ccc(-n2nc(C(=O)NCC(=O)NCCc3ccc(OC)c(OC)c3)c3ccccc3c2=O)cc1Cl	5.4	-12.1	-4.9	-3.5	16.2	0.7	x	x	x
CCOc1ccc(N2C=Nc3ccc(OCC)cc3C2)cc1	-3.8	10.6	-18.2	58.6*	36.2	0.3	60.6*	60.0*	51.4*
CCCN(CCC)c1nc(-c2ccccn2)nc2ccccc12	1.5	-23.7	-10.7	50.0*	21.2	0.1	75.5*	x	x
CCc1ccc(C(=O)NNc2ccc(C)c(Cl)c2)cc1	3.9	-29.3	-12.2	53.2*	9.1	0.1	53.2*	46.4	29.1
CCSc1nsc(NC(=O)Nc2cccc(F)c2)n1	5.4	1.5	2.2	50.2*	11.2	0.1	77.5*	47.0	85.2*
c1ccc(-c2sc3ccccc3c2-c2ccc(OCCN3CCOCC3)cc2)cc1	3.1	x	-11.2	22.8	x	-0.2	x	x	x
Cc1onc(-c2ccccc2)c1C(=O)NC1CC1	x	x	x	20.5	x	x	x	x	x
CC(NC(=O)c1ccccc1Br)c1ccc2c(c1)CCCC2 (centres undefined)	11.8	3.1	-10.5	56.8*	7.3	0.2	70.5*	52.2*	30.8
CC1CCc2c(C(=O)Nc3nccs3)csc2C1 (centres undefined)	3.2	8.2	0.2	58.1*	29.8	0.3	69.2*	76.8*	46.0
COc1ccccc1C(=O)Nc1nnc(-c2ccco2)s1	3.5	-21.4	-20.4	55.5*	-6.0	0.1	57.0*	68.1*	54.7*
O=C(N[C@@H](Cc1ccccc1)c1nc2ccccc2[nH]1)c1cc([N+](=O)[O-])ccc1Cl	x	18.4	-3.0	3.6	25.0	-0.2	x	x	x
COc1ccc(N(CC2CO2)S(=O)(=O)c2ccc(C)cc2)cc1 (centres undefined)	0.3	5.7	-7.1	-11.2	31.2	0.2	x	x	x
Cc1ccc(CNC(=O)C2CCC(=O)N(CCCN3CCOCC3)C2)cc1 (centres undefined)	-2.6	-10.5	-2.2	2.3	11.2	-0.1	x	x	x
O=S(=O)(c1ccc(N2CCCC2)cc1)C(F)(F)F	4.2	-21.2	-0.8	55.9*	-12.0	0.0	58.6*	58.8*	46.5
Cc1ccc(C)c(-n2nnnc2Sc2nnnn2-c2ccccc2)c1	-1.5	-12.5	-7.0	58.3*	x	0.0	74.2*	72.7*	62.3*
SMILES	HDAC3 inhib	PolyA inhibitor	GASC-1 inh	NALP3 yeast inh	NALP1 inh	Efflux pump inh	NALP3 yeast conf	Casp1-ASC yeast	NALP3 retest
O=C(Nc1cccc(Cl)c1)N1CCc2ccccc2C1	-3.5	10.6	2.2	65.9*	2.1	0.0	84.8*	74.2*	75.0*
Cc1c(C=O)c2ccccn2c1C(=O)c1ccccc1	x	-25.2	-1.7	55.8*	18.6	-0.3	58.6*	54.9*	41.5
Cc1cc(C)n2nc(SCC(=O)N3CCCC(C)C3)nc2n1 (centres undefined)	1.5	x	-2.4	7.7	x	0.2	x	x	x
Cc1ccccc1OCc1nc(C#N)c(N2CCCC2)o1	-3.1	-19.4	-6.8	70.7*	1.6	0.0	81.4*	82.6*	70.8*
Cc1cc2ccccn2c1C(=O)c1ccccc1Br	3.4	-20.3	4.2	57.4*	10.3	0.0	54.6*	50.5*	45.1
Cc1ccc(-c2nc3ccccc3c(=O)n2O)cc1	-2.1	-3.4	-1.8	48.3	20.5	-0.2	x	x	x
Cc1ccc(C)c(SCC(=O)N(C)C2CCS(=O)(=O)C2)c1 (centres undefined)	2.8	x	0.2	12.0	x	-0.1	x	x	x
O=C(O)c1cccc(N/N=C/C2=C(Cl)c3cc(Cl)ccc3SC2)c1	x	-22.4	-12.8	x	5.5	x	x	x	x
CN1C(=O)c2ccc(N3CCCC3)cc2C1=O	2.2	-13.8	-3.3	3.4	39.8	0.2	x	x	x
COc1ccc(-c2cc3nc4n(c(=O)c3s2)CCC4)cc1	-8.9	-0.3	2.8	53.1*	-1.8	0.2	71.6*	34.9	36.3
Cc1nnc(SCC(=O)NC2CCCC(C)C2C)n1N (centres undefined)	4.7	x	10.3	-0.1	x	0.1	x	x	x
COc1ccccc1OCc1nc(C#N)c(N2CCCC2)o1	5.3	-1.6	-5.7	25.4	2.6	0.0	x	x	x
Cc1cc(C)cc(NC(=O)C2CCCN2C(=O)Oc2ccccc2)c1 (centres undefined)	-1.6	-1.3	-8.6	12.7	5.5	0.1	x	x	x
Nc1ccccc1S(=O)(=O)C(F)F	6.2	5.9	-8.3	4.0	x	0.0	x	x	x
CC(=O)Oc1c(I)cc(I)cc1C(=O)Nc1ccc(Cl)cc1	-14.3	-22.9	10.1	59.8*	3.1	-0.5	77.0*	46.8	57.6*
O=C(Nc1nnc(CCc2ccccc2)s1)c1ccccc1	2.5	11.1	5.9	51.0*	20.4	-0.1	70.3*	25.4	41.6

Bioassay records: PubChem, several laboratories
